For seven molecules, growth results are on record in PubChem BioAssay (NCI).

About 83,000 compounds went through this panel and 20% of them were active in at least one assay; those are over-represented in the sample as a whole.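 Percent growth is the endpoint: 0 to 100 indicates growth inhibition (40 means 60% inhibition), 0 means no net growth, and negative values indicate cell death.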 Calls of active or inactive are those of the source. How the source made its calls: active means growth percent below 10; inactive means the rest.

What all share (test): NCI-60 one-dose screen, 48 h (100 = growth as untreated, 0 = no growth, -100 = all killed)
Holding throughout (conditions): 10 µM unless noted

For test [1], the system named is NCI-H23 lung.
The test system of test [2] is NCI-H226 lung.
Test [3] concerns NCI-H322M lung.
Test [4] relates to HOP-62 NSCLC.
In test [5] the test system is NCI-H460 lung.
In test [6] the test system is 786-0 renal.
Test [7] deals with DU-145 prostate.
For test [8], the system named is MDA-MB-231 breast.
The subject of test [9] is SF-268 CNS.
The subject of test [10] is SF-539 CNS.
Test [11] deals with M14 melanoma.
The subject of test [12] is SNB-19 CNS.
Test [13] concerns U251 CNS.
For test [14], the system named is SN12C renal.
Test [15] relates to UO-31 renal.
The subject of test [16] is SK-OV-3 ovarian.
Test [17] relates to MDA-MB-435 melanoma.
The test system of test [18] is SW-620 colon.
For test [19], the system named is HCT-116 colon.
In test [20] the test system is KM12 colon.

In the case of `O=S(=O)(c1ccc(Cl)cc1)C(Cl)(Cl)Cl`, the growth in [1] is 40.6% (inactive); in test [2] it was 60.8% (inactive); in [3], 75.2% (inactive); in test [4], 78.5% (inactive); in [5], 80.4% (inactive); in test [6], 51.8% (inactive). Also, the growth was 49.4% (inactive) in test [7]; 42% (inactive) in test [8]; 45.5% (inactive) in test [9]; 33.8% (inactive) in test [10]; 8.38% (active) in test [11]; 82.9% (inactive) in [12]. The growth in [13] was 52.1% (inactive); in [14], 58.3% (inactive); in [15] it was 9.42% (active); in test [16], 84.9% (inactive); in [17], -14.8% (active); in [18], 24.4% (inactive). The growth in [19] is 42.2% (inactive); in test [20], 23.4% (inactive).

For `O=C(O)C1[O][Sb][O]C1C(=O)O` (stereo not drawn), the growth is 110% (inactive) in test [1]; 93.9% (inactive) in test [2]; 101% (inactive) in test [3]; 109% (inactive) in [4]; 108% (inactive) in test [5]; 102% (inactive) in [6]. Moreover, the growth in test [7] was 91.4% (inactive); in test [8], 128% (inactive); in test [9], 93% (inactive); in test [10], 98.2% (inactive); in [11], 94.5% (inactive); in test [12] it was 110% (inactive). Moreover, the growth in test [13] was 102% (inactive); in test [14] it was 104% (inactive); in test [15], 90.7% (inactive); in [16] it was 102% (inactive); in test [17], 105% (inactive); in [18] it was 117% (inactive). The results for the growth in test [19] and in test [20] were 103% (inactive) and 99.5% (inactive), respectively.

Regarding `CC1(C)N=C(N)N=C(N)N1c1ccc(CCCCc2ccc(S(=O)(=O)F)cc2)cc1`, the growth in test [1] was 39.4% (inactive); in [2], 36.8% (inactive); in test [3] it was 31.2% (inactive); in [4], 31.9% (inactive); in test [5], 12.3% (inactive); in test [6], 25.1% (inactive). Also, the growth is 31.8% (inactive) in test [7]; 46.7% (inactive) in [8]; 30% (inactive) in test [9]; 28.6% (inactive) in [10]; 27.6% (inactive) in test [11]; 42% (inactive) in [12]. Moreover, the growth in test [13] was 16.7% (inactive); in test [14] it was 26.8% (inactive); in test [15], 104% (inactive); in test [16] it was 69.1% (inactive); in test [17], 18.9% (inactive); in [18] it was 19.4% (inactive). For the same molecule, the figures for the growth in test [19] and in test [20] were 12.6% (inactive) and 17.1% (inactive), respectively.

Turning to `CC(C)(O)/C=C/C(=O)[C@](C)(O)[C@H]1[C@H](O)C[C@@]2(C)[C@@H]3CC=C4[C@@H](C=C(O)C(=O)C4(C)C)[C@]3(C)C(=O)C[C@]12C`, the growth is -40.1% (active) in [1]; -33.9% (active) in [2]; -20.1% (active) in test [3]; -64.2% (active) in test [4]; -20.8% (active) in test [5]; -96.2% (active) in [6]. For the same molecule, the growth was -40.2% (active) in test [7]; -25% (active) in [8]; -27.5% (active) in test [9]; -53.6% (active) in [10]; -75.3% (active) in [11]; -53.1% (active) in test [12]. The growth was -77.5% (active) in test [13]; 7% (active) in test [14]; -54.6% (active) in [15]; 5.63% (active) in test [16]; -52.1% (active) in test [17]; -20% (active) in test [18]. Moreover, the figures for the growth in test [19] and in test [20] were -53.5% (active) and -60.9% (active), respectively.

For the molecule `CN1CCN(C(=O)COc2ccc(/C=C3\CC4C5CC=C6CC(Cl)CCC6(C)C5CCC4(C)C3=O)cc2)CC1` (stereo not drawn), the growth was 71.2% (inactive) in test [1]; 77.2% (inactive) in test [2]; 85.7% (inactive) in test [3]; 96.7% (inactive) in test [4]; 17.2% (inactive) in test [5]; 70.2% (inactive) in [6]. Also, the growth in [7] is 64.9% (inactive); in test [8], 75.2% (inactive); in test [9], 73.2% (inactive); in test [10], 93.6% (inactive); in [11] it was -13% (active); in test [12], 98% (inactive). Further, the growth is 34.1% (inactive) in [13]; 79.7% (inactive) in test [14]; 99.9% (inactive) in test [15]; 85.8% (inactive) in test [16]; 56.6% (inactive) in [17]; 40.4% (inactive) in test [18]. Also, the figures for the growth in test [19] and in test [20] were 34.6% (inactive) and 72.9% (inactive), respectively.

For `C[C@]12CC[C@@H]3c4ccc(OC(=O)Cc5ccc(N(CCCl)CCCl)cc5)cc4CC[C@H]3[C@@H]1CC[C@@H]2OC(=O)Cc1ccc(N(CCCl)CCCl)cc1`, the growth in test [1] was 119% (inactive); in test [2], 92.6% (inactive); in test [3], 100% (inactive); in [4], 110% (inactive); in test [5] it was 125% (inactive); in test [6], 110% (inactive). The growth was 103% (inactive) in test [7]; 102% (inactive) in test [8]; 108% (inactive) in test [9]; 103% (inactive) in [10]; 107% (inactive) in test [11]; 107% (inactive) in test [12]. Further, the growth in test [13] was 107% (inactive); in [14] it was 92.3% (inactive); in [15], 82.7% (inactive); in [16], 126% (inactive); in test [17], 112% (inactive); in test [18] it was 103% (inactive). Moreover, the results for the growth in [19] and in test [20] were 104% (inactive) and 111% (inactive), respectively.

Regarding `CCOc1cc(C=C(C#N)C#N)cc(Br)c1O`, the growth is 99% (inactive) in [1]; 106% (inactive) in test [2]; 98.1% (inactive) in test [3]; 111% (inactive) in test [4]; 102% (inactive) in test [5]; 103% (inactive) in [7]. Further, the growth is 109% (inactive) in [8]; 95.6% (inactive) in test [9]; 99.5% (inactive) in [10]; 98% (inactive) in test [11]; 96.5% (inactive) in test [13]; 106% (inactive) in test [14]. Also, the growth in test [15] is 88.9% (inactive); in test [16] it was 116% (inactive); in test [17], 101% (inactive); in test [18] it was 106% (inactive); in test [19] it was 99.2% (inactive); in [20], 103% (inactive).
